Screens as filed in PubChem.
The list is not random: actives were taken first. Their share in the collection is about 12%.
HP1b binding inh = inhibitors of HP1-beta chromodomain binding to methylated histone tails. AID 540317. 390,000 compounds, 0.56% hits. Potency, µM (series often up to 114 µM), for inactives: at the top dose activity change, negative = inhibition, actives largely listed as inhibitors. AlphaScreen HP1-beta / biotin-H3K9me3 peptide binding; also: nearly all actives have a fitted effect of over 70% in size
Target sequence (P83916 whole entry, looked up): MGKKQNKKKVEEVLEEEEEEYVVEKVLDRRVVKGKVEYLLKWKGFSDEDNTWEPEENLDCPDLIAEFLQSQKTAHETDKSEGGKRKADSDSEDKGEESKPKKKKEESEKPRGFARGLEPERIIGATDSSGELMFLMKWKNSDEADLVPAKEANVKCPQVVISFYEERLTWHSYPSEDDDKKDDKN
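HP1-beta protein (50 nM final) preincubated 30 min at room temperature with biotinylated H3(1-18)K9me3 peptide (50 nM) in PBS pH 7.4, 0.01% Tween-20, then compound added for 30 min. AlphaScreen streptavidin donor/nickel chelate acceptor beads (10 ug/mL final), 30 min dark, luminescence read.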
L3MBTL1 inh = blocks human L3MBTL1; 230,000 compounds, 0.66% hits; AlphaScreen L3MBTL1–H3K9me1 peptide binding; Q9Y468; Potency, µM (series often up to 57.1 µM), inactives show at the top dose activity, negative = inhibition, hits mostly inhibitors; AID 485360; also: % is scaled to controls: 0 for no effect and ±100 for the full control effect; nearly all actives have a fitted effect of over 60% in size
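First, the protein-peptide complex forms for 30 min at room temperature (L3MBTL1 50 nM, biotinylated H3K9me1 peptide 75 nM). Next, compounds are pin-transferred and incubated 30 min. Finally, AlphaScreen beads are added and read after 30 min.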
Sfp PPTase inh = blocks B. subtilis Sfp PPTase activity. Q9F4F7. Biochemical Sfp PPTase activity, qHTS. Potency, µM, for the others: largest response in the series, negative = inhibition, actives largely listed as inhibitors. 310,000 compounds, 3.5% hits. AID 1490;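 also: the enzyme is Sfp with the accession as filed and its product quenches rhodamine fluorescence; 0% = enzyme reaction without inhibitor and -100% = no enzyme wells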
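Step 1, compound plus 15 nM Sfp-PPTase, 15 min, room temperature. Step 2, add rhodamine-CoA (5 uM) and BHQ-2-YbbR (12.5 uM). Step 3, read 525/598 nm fluorescence at 0 and 30 min.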
BAZ2B block = inhibitors of human BAZ2B bromodomain | Q9UIF8 | AlphaScreen BAZ2B-H3K14Ac peptide displacement | Potency, µM (highest dose often 114 µM), for the others: at the top dose activity change, negative = inhibition, actives largely listed as inhibitors | 360,000 compounds, 4.4% hits; also: % is scaled to controls: 0 for no effect and ±100 for the full control effect; nearly all actives have a fitted effect of over 60% in size
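Protein-peptide AlphaScreen: BAZ2B 50 nM, b-H3K14Ac 50 nM, 1x PBS pH 7.4 + 0.01% Tween-20. Preincubation 30 min RT; cpd 30 min RT (top 110 uM); beads 20 min RT, light-protected.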
G9a block = G9a (human) methyltransferase inhibition | 350,000 compounds, 8.8% hits | Q96KQ7 | Potency, µM (highest dose often 102 µM), for the others: at the top dose activity, negative = inhibition, most hits filed as inhibitors | G9a H3K9 monomethylation, AlphaScreen, 2 h; also: % is scaled to controls: 0 for no effect and ±100 for the full control effect; nearly all actives have a fitted effect of over 75% in size
Target sequence (Q96KQ7 913-1193 limits assumed): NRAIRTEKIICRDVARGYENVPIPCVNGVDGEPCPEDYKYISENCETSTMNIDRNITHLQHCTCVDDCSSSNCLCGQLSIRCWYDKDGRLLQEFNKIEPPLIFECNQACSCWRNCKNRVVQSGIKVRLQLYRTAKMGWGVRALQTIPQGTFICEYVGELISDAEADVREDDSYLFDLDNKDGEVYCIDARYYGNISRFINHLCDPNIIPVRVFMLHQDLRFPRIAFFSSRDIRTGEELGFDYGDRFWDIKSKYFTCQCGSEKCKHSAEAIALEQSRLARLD
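G9a (20 nM) preincubated 15 min RT with compounds, then 500 nM biotinylated H3K9 peptide and 20 uM SAM added; 2 h RT reaction. Monomethyl-H3K9 product detected by AlphaScreen with anti-H3K9me1 antibody, streptavidin donor and anti-rabbit IgG acceptor beads.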
JMJD2A Tudor inh = JMJD2A Tudor domain (human) inhibition | 390,000 compounds, 4.4% hits | Potency, µM (doses to about 114 µM), inactives show at the highest dose activity change, negative = inhibition, most hits filed as inhibitors | AlphaScreen JMJD2A-Tudor / H3K4me3 peptide binding | AID 504339; also: % is scaled to controls: 0 for no effect and ±100 for the full control effect; nearly all actives have a fitted effect of over 50% in size
* marks the source's active call; other numbers are inactive results; ? = inconclusive; · = no result given; ! = repeats disagree; [ ] = dose if it differs, or a comment. Calls follow the shape of the dose curve; as a rule, active = well fitted curve in the direction sought with a large enough effect; inconclusive = small, poorly fitted or top-dose-only effect, or another doubt; inactive = no such curve, though single readings can be large; an effect the other way counts as inactive or inconclusive. Potency is read from the fitted curve at half-maximal effect.

SMILES	HP1b binding inh	L3MBTL1 inh	Sfp PPTase inh	BAZ2B block	G9a block	JMJD2A Tudor inh
Cc1ccc(C(=O)/C=C\C(=O)c2ccc(C)cc2)cc1	-5%	6%	1.8µM*	-10%	1.6µM*	-19%
O=C(O)c1cc(N/N=C/c2c(O)ccc3ccccc23)ccc1Cl	?	·	-23%	40µM*	20µM*	?
CNS(=O)(=O)c1cn(CC(=O)Nc2ccc(F)cc2F)cc1S(=O)(=O)NC	26%	·	·	-8%	-20%[59 µM]	-4%
CC1=C(C(=O)O)N2C(=O)C(NC(=O)c3ccn(C)n3)C2SC1 (centres undefined)	41%	4%	22µM*	?	?	-32%
COc1cccc(CNc2ccc3c(c2)ncn3C)c1OC	-4%	-5%	-2%	?	38%[59 µM]	?
COCCN(C(=O)c1ccc(-c2ccc([N+](=O)[O-])cc2)o1)c1c(N)n(CC(C)C)c(=O)[nH]c1=O	23%	1%	·	-1%	45µM*	-15%
C=CCOc1c(Br)cc(CNc2ccc(NC(=O)C(C)C)c(OC)c2)cc1OCC	-2%	-2%	?	22%	6.3µM*	?
O=C(Nc1ccc(F)cc1F)Nc1ccc(F)cc1F	22%	11%	18%	-20%	16%	-3%
N/C(=N\OC(=O)c1ccccc1[N+](=O)[O-])c1cccnc1	38%	-15%	11%	11%	?	-9%
COCCCNC(CC(=O)Nc1ccc(OC)cc1OC)C(=O)O (centres undefined)	-19%	·	-19%	-8%	?	10µM*
Cc1cc(N=CC2=C(O)CC(C)(C)CC2=O)no1	31%	5%	7%	·	-26%[59 µM]	79µM*
COc1ccc(C(O)CNc2ccc(C)cc2)cc1 (centres undefined)	0%	-5%	10%	?	0%[59 µM]	-26%
NCCNS(=O)(=O)c1cccc2c(Cl)cccc12	·	·	-15%	·	9%[59 µM]	·
c1ccc(-c2nc(-c3ccccc3)c(Nc3ccc4ccccc4c3)o2)cc1	·	·	-3%	·	·	·
COc1cccc(NC(=O)CCc2nnc3n(Cc4ccccc4Cl)c(=O)c4ccccc4n23)c1	31%	·	·	-1%	2%[59 µM]	-3%
O=S(=O)(c1ccc(NC(=S)NC2CCCC2)cc1)N1CCCC1	-7%	3%	-8%	-17%	·	-33%
Clc1ccc(-c2csc(N/N=C/c3ccc4c(c3)OCO4)n2)cc1	14%	-1%	-21%	-10%	40µM*	-25%
Cc1cc(-c2n[nH]c(=S)n2/N=C/c2cccs2)n[nH]1	7%	-4%	-2%	-38%	0.35µM*	6.3µM*
NC(=O)c1c(N)sc2c1CCC2	1%	-1%	22µM*	-13%	·	-18%
COc1cc(NC(=O)c2ccccc2)c(OC)cc1NC(=O)CN1CCCCC1	-12%	-23%	10%	?	?	-32%
CSc1nc(-c2ccco2)cc(-c2ccccc2)c1C#N	161%	2%	-16%	24%	50µM*	-10%[11.4 µM]
CCNc1ncc2nc(-c3ccc(F)cc3)c(=O)n(CCc3ccccc3)c2n1	·	·	12%	·	9%[0.501 µM]	·
Cc1cccn2cc(CSc3nnc(Nc4ccc(C(C)C)cc4)s3)nc12	14%	-12%	-2%	-37%	40µM*	-29%
O=[N+]([O-])c1ccccc1S(=O)(=O)N1CCN(c2nc(-c3cccs3)nc3ccccc23)CC1	19%	·	·	·	·	-30%
O=c1c2oc3ccccc3c2n(Cc2ccccc2F)c(=O)n1Cc1ccco1	14%	·	·	-36%	-23%[59 µM]	-5%
SMILES	HP1b binding inh	L3MBTL1 inh	Sfp PPTase inh	BAZ2B block	G9a block	JMJD2A Tudor inh
O=C(O)CSc1c2c(nc3cc(C(=O)Nc4ccc(F)c(Cl)c4)ccc13)CCCC2	4%[57 µM]	·	-13%	50µM*	·	-32%
O=C(O)C1CC=CCC1C(=O)Nc1cccc([N+](=O)[O-])c1 (centres undefined)	30%	8%	20%	89µM*	?	-10%
CC1=C(C(=O)O)N2C(=O)C(NC(=O)c3nn(C)c(C)c3Cl)C2SC1 (centres undefined)	31%	·	11µM*	-4%	8.9µM*	?
COc1ccc(NC(=O)c2ccc(CN3CCc4ccccc4C3)cc2)cc1OC	10%	-3%	-3%	-23%	71µM*	-1%
CCc1nnc(NS(=O)(=O)c2ccc(N/C=C/C(=O)c3ccc(C)cc3)cc2)s1	34%	-1%	7%	50µM*	40µM*	?
O=C(O)c1ccccc1NCc1ccncc1	31%	0%	2%	-39%	40µM*	-5%
O=C(N/N=C/c1ccccn1)c1ccc([N+](=O)[O-])cc1Cl	29%	0%[2.29 µM]	50µM*	-7%	-6%[0.501 µM]	-19%
COc1ccc(Sc2ccccc2CN(C)C)cc1OC	53%	-6%	8%	-3%	-11%[59 µM]	-10%
O=C(CSc1nnc(Cn2c(=O)sc3ccccc32)n1-c1ccccc1)Nc1nccs1	50%	4%	79µM*	-9%	35µM*	-16%
c1ccc(COc2ccccc2CNC23CC4CC(CC(C4)C2)C3)cc1	32%	-20%	56µM*	0%	38%[12.7 µM]	-17%
COc1ccc(CCNc2nc3ccccc3n3nnnc23)cc1OC	32%	·	-20%	-5%	8%	-9%
O=C(CC1SC(=O)N(c2ccccc2)C1=O)Nc1cccc2ccccc12 (centres undefined)	3%	·	20µM*	-25%	?	-27%
CCCN1C(=O)c2[nH]nc(-c3ccccc3O)c2C1c1cccc(OCc2ccccc2)c1 (centres undefined)	13%	·	·	-32%	3%[59 µM]	-35%
c1ccc2c(-c3nn[nH]n3)cccc2c1	22%	12%	10%	-5%	8%[59 µM]	-18%
COc1ccc(/C=C2/C(=O)ON=C2C)cc1Br	14%	·	?	-17%	?	-29%
COc1ccc(/C=N/n2c(-c3n[nH]c4c3CCC4)n[nH]c2=S)cc1	-17%	-7%	11%	-21%	1.6µM*	10µM*
CCOc1ccccc1-c1noc(CSc2nnc(-c3ccccc3)n2-c2ccc(OC)cc2)n1	-1%	·	·	-22%	-8%[59 µM]	-27%
Cc1cccc(/N=C/C2=C(O)CC(C)(C)CC2=O)n1	25%	3%	17%	1%	?	-2%
CCOc1ccc(-c2nc(CSCC(=O)NC3CCCc4ccccc43)c(C)o2)cc1 (centres undefined)	26%	·	22µM*	?	?	-27%
